We go through 13 molecules from PubChem BioAssay.

Assay [1] is described as follows: liver-stage malaria parasite load reduction – cell-based, known kinase inhibitor set, luminescence, hepatoma host viability (AID 624392).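 Note: infected cells incubated roughly two days before readout.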 The note with it: Plasmodium liver stage in hepatoma cells, luciferase luminescence, concentration not given here; liver cell % of control: measured here: host liver cell viability; parasite % of control: stronger effect = lower value.
Assay [2] can be described thus: altered dexamethasone sensitivity, NF-kB reporter, cell-based, luciferase, IL-1B stimulus (AID 624486).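 For percent of negative control (+Dex): 100% = mean signal of vehicle control wells on the plate.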 As to conditions: IL-1B + dexamethasone, luminescence; percent of negative control (+Dex): actives lie on both sides, concentration not given here; z-score: measured here: IL-1B alone, no Dex.
The nature of assay [3]: C. elegans survival during P. aeruginosa infection – whole organism (AID 651566).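 Note: tested at 14 µM; sign flipped so higher z means a lower ratio.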 As to conditions: C. elegans killed by P. aeruginosa, survival ratio.
Assay [4] in a line: pro-inflammatory signaling induction in mouse macrophages – cell-based, murine, luminescence (AID 652131). As to conditions: murine macrophage pro-inflammatory reporter, stronger effect = higher value.
Assay [5] addresses Cellular tumor antigen p53 (Homo sapiens) (UniProt P04637). The experiment in a line: GFP-p53 level modulators in HPV16+ cells – imaging, known kinase inhibitor set, EGFP/DsRed ratio (AID 1053116).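 Note: cells exposed to compounds for 24 h at 37 °C before reading.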 As to conditions: GFP-p53 stability, stronger effect = higher value; EGFP object count: measured here: GFP-p53 positive objects count.
Assay [6] can be described thus: inducers of IRF3 signaling, differentiated THP-1 – cell-based, PMA-stimulated THP-1, luminescence (AID 1053176). The note with it: PMA-differentiated THP-1, IRF3 reporter luminescence; stronger effect = higher value.
Assay [7] is described as follows: MELAS cybrid and Rieske KO viability enhancers – cell-based, MELAS cybrids, Rieske KO mouse fibroblasts, CellTiter-Glo, primary screen (AID 1508586;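 active = mean z-score across replicates of 1.96 or higher in either the MELAS or the Rieske mutant cell line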;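 note: z relative to plate mean and SD of compound and empty wells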). The note with it: low glucose. In general terms: In ATP-based viability assays light output follows the ATP content of the culture.
The mark [8] stands for this setting: MELAS cybrid survival, CellTiter-Glo 48 h, stronger effect = higher value.
Where [9] appears, read: Rieske KO mouse fibroblast survival, CellTiter-Glo 72 h.

Active and inactive are the calls of the source. Unless noted, the rule behind the calls is not given here.

Sequence of Cellular tumor antigen p53 (Homo sapiens) (P04637 whole entry, looked up): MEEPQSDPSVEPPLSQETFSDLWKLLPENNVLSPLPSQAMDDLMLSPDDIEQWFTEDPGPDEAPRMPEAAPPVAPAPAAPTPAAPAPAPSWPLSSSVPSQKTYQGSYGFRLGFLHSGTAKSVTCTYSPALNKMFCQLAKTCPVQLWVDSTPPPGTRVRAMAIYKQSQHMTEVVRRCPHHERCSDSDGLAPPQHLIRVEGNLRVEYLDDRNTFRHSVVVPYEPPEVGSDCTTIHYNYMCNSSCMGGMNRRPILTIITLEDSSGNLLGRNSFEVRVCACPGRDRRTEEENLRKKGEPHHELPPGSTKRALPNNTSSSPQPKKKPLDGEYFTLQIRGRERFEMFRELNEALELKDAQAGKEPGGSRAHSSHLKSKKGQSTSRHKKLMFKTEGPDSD

Molecule `Cc1cc(O)cc(C)c1/C=C/c1cncc(C(=O)OC(C)(C)C)c1` showed a liver cell % of control in assay [1] of 60.8%. The parasite % of control in assay [1] was 116% (inactive). For the same molecule, the percent of negative control (+Dex) in assay [2] was 100% (inactive). Besides, the z-score in assay [2] is 0.33; in assay [3], 0.75 (inactive); in assay [4] it was -0.067 (inactive); in assay [7] (setting [8]) it was 0.119 (inactive); in assay [7] (setting [9]), -0.153. For the same molecule, in assay [5], the EGFP object count stood at 34.5. Further, the EGFP/DsRed ratio in assay [5] is 0.559 (inactive). Further, the fraction signal in assay [6] was 0.0035 (inactive).

For `COc1cc2ncn(-c3cc(OCc4ccccc4C(F)(F)F)c(C(=O)N(C)C)s3)c2cc1OC`, the liver cell % of control in assay [1] is 104%. The parasite % of control in assay [1] is 116% (inactive). The percent of negative control (+Dex) in assay [2] is 89.5% (inactive). For the same molecule, the z-score in assay [2] was -0.475; in assay [3], 0.535 (inactive); in assay [4] it was 0 (inactive); in assay [7] (setting [8]) it was 0.0168 (inactive); in assay [7] (setting [9]), -0.0859. The EGFP object count in assay [5] was determined as 8.5. In assay [5], the EGFP/DsRed ratio is 0.396 (inactive). The fraction signal in assay [6] was -0.002 (inactive).

Regarding `COc1cc2ncn(-c3cc(OCc4ccccc4C(F)(F)F)c(C(C)=O)s3)c2cc1OC`, the liver cell % of control in assay [1] was found to be 97.8%. Moreover, the parasite % of control in assay [1] is 91.8% (inactive). Also, the percent of negative control (+Dex) in assay [2] was 82.5% (inactive). Besides, the z-score in assay [2] was -0.63; in assay [3] it was -0.4 (inactive); in assay [4], -0.463 (inactive); in assay [7] (setting [8]), -0.657 (inactive); in assay [7] (setting [9]), 0.0101. In addition, the EGFP object count in assay [5] came out at 5. Further, in assay [5], the EGFP/DsRed ratio is 0.118 (inactive). Moreover, the fraction signal in assay [6] was 0.002 (inactive).

With `CCc1cccc(CC)c1/C=C/c1cncc(C(=O)NC)c1`, the liver cell % of control in assay [1] amounted to 170%. The parasite % of control in assay [1] was 99.3% (inactive). In assay [2], the percent of negative control (+Dex) was 81% (inactive). For the same molecule, the z-score is -0.295 in assay [2]; -0.265 (inactive) in assay [3]; 0.127 (inactive) in assay [4]; 1.32 (inactive) in assay [7] (setting [8]); -0.269 in assay [7] (setting [9]). The EGFP object count in assay [5] is 4.5. Besides, the EGFP/DsRed ratio in assay [5] is 0.156 (inactive). In assay [6], the fraction signal was -0.0125 (inactive).

`CN(C)c1ccc2[nH]c(O)c(C=Nc3ccc(S(N)(=O)=O)cc3)c2c1` gave a liver cell % of control in assay [1] of 88.2%. For the same molecule, the parasite % of control in assay [1] is 103% (inactive). The percent of negative control (+Dex) in assay [2] is 93% (inactive). Also, the z-score in assay [2] is 0.245; in assay [3], 0.065 (inactive); in assay [4] it was 0.675 (inactive); in assay [7] (setting [8]) it was 1.57 (inactive); in assay [7] (setting [9]), -0.102. In assay [5], the EGFP object count stood at 6.5. Besides, the EGFP/DsRed ratio in assay [5] was 0.209 (inactive). Also, the fraction signal in assay [6] is -0.008 (inactive).

Regarding `CN1CCC(C(=O)NC2NNC3NNC(c4ccccc4)CC32)CC1` (stereo not drawn), in assay [1], the liver cell % of control was found to be 89.8%. Also, in assay [1], the parasite % of control was 66% (inactive). Further, in assay [2], the percent of negative control (+Dex) is 90.5% (inactive). The z-score in assay [2] is -0.385; in assay [3], -0.44 (inactive); in assay [4] it was 3.5 (inactive); in assay [7] (setting [8]), -0.114 (inactive); in assay [7] (setting [9]), -0.215. In assay [5], the EGFP object count came to 24. Moreover, the EGFP/DsRed ratio in assay [5] was 0.259 (inactive). Besides, the fraction signal in assay [6] is -0.0035 (inactive).

As for `COc1ccc(Nc2ncc(-c3ccccc3)o2)cc1OC`, in assay [1], the liver cell % of control worked out at 152%. Besides, in assay [1], the parasite % of control was 101% (inactive). For the same molecule, the percent of negative control (+Dex) in assay [2] was 154% (inactive). Further, the z-score is 4.41 in assay [2]; -0.885 (inactive) in assay [3]; 4.21 (inactive) in assay [4]; 1.52 (inactive) in assay [7] (setting [8]); 0.00272 in assay [7] (setting [9]). In assay [5], the EGFP object count was 3. In addition, the EGFP/DsRed ratio in assay [5] is 0.0153 (inactive). In addition, the fraction signal in assay [6] was -0.0085 (inactive).

Molecule `COc1ccc(C2=C(N3CCc4ccccc43)C(=O)NC2=O)cc1` displayed a liver cell % of control in assay [1] of 80.9%. The parasite % of control in assay [1] is 77.5% (inactive). The percent of negative control (+Dex) in assay [2] was 84% (inactive). Besides, the z-score in assay [2] was -0.36; in assay [3], 0.12 (inactive); in assay [4], -0.139 (inactive); in assay [7] (setting [8]), -0.15 (inactive); in assay [7] (setting [9]) it was -0.362. Moreover, the EGFP object count in assay [5] stood at 7.5. Further, in assay [5], the EGFP/DsRed ratio was 0.229 (inactive). In assay [6], the fraction signal is -0.0035 (inactive).

The molecule `CCn1c(-c2nonc2N)nc2ccc(F)cc21` returned a liver cell % of control in assay [1] of 98%. For the same molecule, in assay [1], the parasite % of control is 113% (inactive). Also, the percent of negative control (+Dex) in assay [2] was 82.5% (inactive). For the same molecule, the z-score in assay [2] was -0.655; in assay [3], -0.725 (inactive); in assay [4], -0.544 (inactive); in assay [7] (setting [8]), -0.0553 (inactive); in assay [7] (setting [9]) it was 0.0939. Further, the EGFP object count in assay [5] was determined as 4. For the same molecule, the EGFP/DsRed ratio in assay [5] is 0.0296 (inactive). Further, in assay [6], the fraction signal was 0.0105 (inactive).

In assay [1], `c1cnn2ncc(-c3ccnc(NCCCN4CCOCC4)n3)c2c1` came in with a liver cell % of control of 91.2%. Moreover, in assay [1], the parasite % of control is 426% (inactive). Also, the percent of negative control (+Dex) in assay [2] was 57% (inactive). The z-score in assay [2] was -4.11; in assay [3], 0.63 (inactive); in assay [4] it was -1.59 (inactive); in assay [7] (setting [8]), -0.792 (inactive); in assay [7] (setting [9]) it was -0.375. Moreover, the EGFP object count in assay [5] was found to be 1.5. In assay [5], the EGFP/DsRed ratio was 0.248 (inactive). Besides, the fraction signal in assay [6] is -0.004 (inactive).

In assay [1], `O=C(Nc1n[nH]c2nc(-c3ccco3)ccc12)C1CC1` displayed a liver cell % of control of 201%. Moreover, the parasite % of control in assay [1] is 24% (inactive). Moreover, the percent of negative control (+Dex) in assay [2] is 104% (inactive). The z-score is -0.105 in assay [2]; -0.7 (inactive) in assay [3]; 0.373 (inactive) in assay [4]; -0.235 (inactive) in assay [7] (setting [8]); -0.343 in assay [7] (setting [9]). In assay [5], the EGFP object count stood at 2. The EGFP/DsRed ratio in assay [5] was 0.0203 (inactive). Further, the fraction signal in assay [6] is -0.008 (inactive).

As to `COc1ccc(-c2nn3ncccc3c2-c2ccnc(Nc3cccc(C(F)(F)F)c3)n2)cc1`, the liver cell % of control in assay [1] was 92.5%. For the same molecule, the parasite % of control in assay [1] is 122% (inactive). For the same molecule, in assay [2], the percent of negative control (+Dex) was 90.5% (inactive). Besides, the z-score in assay [2] is 0.64; in assay [3], 0.3 (inactive); in assay [4] it was 0.045 (inactive); in assay [7] (setting [8]), 1.24 (inactive); in assay [7] (setting [9]) it was -0.239. Also, the EGFP object count in assay [5] came to 4.5. In assay [5], the EGFP/DsRed ratio was 0.0918 (inactive). For the same molecule, the fraction signal in assay [6] is 0.002 (inactive).

As for `O=C(NCC1CC1)c1ccc(-c2cccc(C(=O)NC3CC3)c2)cc1`, the liver cell % of control in assay [1] was 164%. Besides, the parasite % of control in assay [1] was 130% (inactive). For the same molecule, in assay [2], the percent of negative control (+Dex) is 91.5% (inactive). For the same molecule, the z-score in assay [2] was 1.28; in assay [3] it was -0.465 (inactive); in assay [4], 1.36 (inactive); in assay [7] (setting [8]), -0.117 (inactive); in assay [7] (setting [9]), -0.418. In assay [5], the EGFP object count is 4.5. Further, in assay [5], the EGFP/DsRed ratio was 0.0862 (inactive). The fraction signal in assay [6] was 0 (inactive).
